From PubChem BioAssay AID624288 (National Center for Advancing Translational Sciences (NCATS), 2012)
Among all 340,000 compounds or so, about 1,400 (0.41%) were called active. Where a call stands in place of a potency, no number is given. Inconclusive results (about 4%) are left out. The sample holds actives, similar compounds and a random draw of the others, so the mix is not that of the screen. Calls come from the whole dose curve; cell line not stated here.
Potency is the fitted concentration of half-maximal effect.

Test: qHTS for Antagonists of gsp, the Etiologic Mutation Responsible for Fibrous Dysplasia/McCune-Albright Syndrome: qHTS; note: nearly all actives have a fitted effect of over 65% in size
Settings: gsp-mutant cells, cAMP HTRF, 30 min; series mostly up to 76.9 µM
Method in brief: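 Cells, 2000/well, grown 16–24 h in DMEM 10% FBS with 0.5 mg/ml G418, then compounds plus […] (300 uM addition stock), 30 min at 37C. cAMP read by HTRF (cAMP-d2 and anti-cAMP antibody-K in lysis buffer) after 30 min RT.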
In the case of `CCOc1ccc(NC(=O)c2nc(SCC)ncc2Cl)cc1`, the Potency is reported as “inactive”. With `O=C(CCl)NNc1nc(-c2ccccc2)c2cc(Cl)ccc2n1` the Potency was “inactive”. With `COC(C[C@@H](O)C[C@H](O)[C@H](C)OCc1ccccc1)OC` the Potency was 50.1 µM (active). In the case of `Fc1ccccc1/C=N/n1c(-c2cccnc2)n[nH]c1=S`, the Potency is reported as 28.2 µM (active). For `Nc1cc(=O)n(Cc2ccccc2)c(=O)n1Cc1ccccc1`, the Potency was “inactive”. With `O=C1CC(c2ccccc2)C(=O)N2C(=O)CC(c3ccccc3)C(=O)N12` (stereo not drawn) the Potency was “inactive”. For `Cc1cc(NC(=O)c2cc3ccccc3o2)no1`, the Potency was “inactive”. With `Fc1ccc2[nH]c3c(N4CCSCC4)ncnc3c2c1` the Potency was 28.2 µM (active). In the case of `COc1ccc(N=C2C=CC(=O)O2)cc1`, the Potency is reported as “inactive”. With `CC(=O)N1CCCc2cc(S(=O)(=O)CCC(=O)N3CCN(c4ccccc4)CC3)ccc21` the Potency was “inactive”. In the case of `O=c1c2ccccc2c(-c2ccccc2)nn1-c1ccccn1`, the Potency is reported as “inactive”. In the case of `Cc1nc2ccc(NC(=O)c3cccc(S(=O)(=O)N4CCOCC4)c3)cc2s1`, the Potency is reported as “inactive”. With `CCOC(=O)N1CCN(C(=O)c2ccc(CN(c3ccc(C)c(C)c3)S(C)(=O)=O)cc2)CC1` the Potency was 22.4 µM (active). In the case of `CCCCN(C(=O)c1cccc(N2C(=O)c3ccccc3C2=O)c1)c1c(N)n(CCCC)c(=O)[nH]c1=O`, the Potency is reported as “inactive”. In the case of `S=c1[nH]nc(-c2ccncc2)n1/N=C/c1ccccc1Cl`, the Potency is reported as “inactive”. In the case of `O=C(NN=Cc1ccccc1O)NN=Cc1ccccc1O`, the Potency is reported as “inactive”. In the case of `CCc1ccc(NC(=O)Nc2ccncc2)cc1`, the Potency is reported as “inactive”. In the case of `Cc1c(NS(=O)(=O)c2cccc(C(=O)Nc3ccc(SC(F)F)cc3)c2)c(=O)n(-c2ccccc2)n1C`, the Potency is reported as “inactive”. In the case of `Cc1nn(-c2ccccc2)c(C)c1NC(=O)CCl`, the Potency is reported as “inactive”. In the case of `Cc1cc(NC(=O)COc2ccccc2C#N)no1`, the Potency is reported as 31.6 µM (active). For `Cc1ccccc1OCC(=O)Nc1ccc(S(=O)(=O)N2CCOCC2)cc1`, the Potency was “inactive”. In the case of `Cc1nn(-c2ccccc2)c(C)c1NC(=O)COC(=O)c1cc(Cl)ccc1O`, the Potency is reported as “inactive”. In the case of `O=C(O)c1ccc(NS(=O)(=O)c2ccc3c(c2)C(=O)c2cc(S(=O)(=O)Nc4ccc(C(=O)O)cc4)ccc2-3)cc1`, the Potency is reported as “inactive”. In the case of `CSc1ncccc1C(=O)Nc1ccc(C)cn1`, the Potency is reported as “inactive”. With `OCCN1CCN(CCO)C1=S` the Potency was “inactive”. For `COc1ccc(CNC(=O)CN2C(=O)c3ccccc3S2(=O)=O)cc1`, the Potency was “inactive”. For `O=C(CCCN1C(=O)/C(=C/c2ccccc2)SC1=S)Nc1ccc(O)cc1`, the Potency was “inactive”. For `O=C1CC(c2ccccc2)C(c2ccccc2)=NN1` (stereo not drawn), the Potency was “inactive”. In the case of `C[C@H](O)[C@@H]1C(=O)N2CCc3ccc(N4CCOCC4)cc3[C@@H]2C[C@@H]1N(C)C(=O)C(C)(C)C`, the Potency is reported as “inactive”. In the case of `Cc1ccc(C)c(S(=O)(=O)N(C)c2ccc(OC(=O)C3CCN(C(=O)c4ccc(F)cc4)CC3)cc2)c1`, the Potency is reported as “inactive”. With `CNN/C(N=Cc1ccc([N+](=O)[O-])s1)=N\S(=O)(=O)c1cc(C)c(Cl)cc1SCc1ccccc1` the Potency was “inactive”. For `Cc1nc(N)nc(Cl)c1CCC1OCCO1`, the Potency was “inactive”. For `CCc1c(Nc2ccccc2Cl)nc(N)[nH]c1=O`, the Potency was “inactive”. In the case of `N#Cc1c(-c2ccccc2)nc(SCc2ccc([N+](=O)[O-])cc2)[nH]c1=O`, the Potency is reported as “inactive”. In the case of `CCC(=O)Oc1cccc(C(=O)Nc2ccc(-c3nnc(-c4ccco4)o3)cc2)c1`, the Potency is reported as 28.2 µM (active). For `CC(=O)NCC(=O)NC1CCCc2c1cnn2-c1ccccc1F` (stereo not drawn), the Potency was “inactive”. In the case of `C=CCn1c(=O)n(C)c2c(=O)n(C)c(=O)n(C)c21`, the Potency is reported as “inactive”. In the case of `CC(=O)Nc1ccc(S(=O)(=O)N2CCN(CCCOc3cc(C)ccc3C)CC2)cc1`, the Potency is reported as 31.6 µM (active). For `O=c1c2ccccc2c(-c2ccc(F)cc2)nn1-c1ccc(C(F)(F)F)cc1`, the Potency was “inactive”. For `O=C(NN=CC=Cc1ccccc1)C(O)C(O)C(=O)NN=CC=Cc1ccccc1` (stereo not drawn), the Potency was “inactive”. For `O=C1NCC(Nc2ccccc2)C(=O)N1` (stereo not drawn), the Potency was “inactive”. With `CCC(=C/c1sc2ccc3ccccc3c2[n+]1C)/C=C1\Sc2ccc3ccccc3c2N1C` the Potency was 35.5 µM (active). For `COC(=O)c1ccc(COc2ccc(/C=C/C(=O)c3ccc(OC)c(CSCC(=O)O)c3)cc2OC)cc1`, the Potency was 39.8 µM (active). With `Cc1nn(-c2ncccn2)c2c1C(=O)CC(C)(C)C2Br` (stereo not drawn) the Potency was “inactive”. For `O=S(=O)(O)c1cc2onnc2c2ccccc12`, the Potency was “inactive”. In the case of `O=C(CCCCCCCC(=O)N1CCCCC1)N1CCCCC1`, the Potency is reported as “inactive”. In the case of `O=C(CN1CCCCCC1)Nc1ccc(Br)cc1[N+](=O)[O-]`, the Potency is reported as “inactive”. With `CCN1CCN(Cc2c(O)ccc3c(=O)c(-c4ccc(OC)c(OC)c4)c(C(F)(F)F)oc23)CC1` the Potency was “inactive”. In the case of `COc1ccc(CNCCCn2cnc3c(OCc4ccccc4)ncnc32)cc1`, the Potency is reported as “inactive”. For `Cc1cc2ccccn2c1C(=O)c1cccc(S(=O)(=O)N2CCOCC2)c1`, the Potency was 31.6 µM (active). With `Cc1ccc(NC(=O)C(C)OC(=O)C2CC3CCCC(C2)C3=O)cc1S(=O)(=O)N1CCOCC1` (stereo not drawn) the Potency was “inactive”. With `Cc1nn(Cc2ccc(F)cc2)c(C)c1NC(=O)c1cccnc1Cl` the Potency was “inactive”. For `O=C(CNC(=O)c1cc(S(=O)(=O)N2CCOCC2)ccc1N1CCCC1)Nc1ccc(F)c(F)c1`, the Potency was “inactive”. In the case of `COc1ccc(CNCCCNCc2ccc(OC)c(OC)c2)cc1OC`, the Potency is reported as “inactive”. For `O=c1c2ccccc2ncn1CCc1ccncc1`, the Potency was “inactive”. With `COc1ccc(C(=O)OCC(=O)c2ccc(C)c(S(=O)(=O)N3CCOCC3)c2)cc1OC` the Potency was 28.2 µM (active). With `C=C(C)C(=O)Nc1cccc(C(C)=O)c1` the Potency was “inactive”. In the case of `Cc1nc2c(C(=O)NCc3ccc4c(c3)OCO4)c[nH]n2c(=O)c1Cc1ccccc1F`, the Potency is reported as 28.2 µM (active). In the case of `COc1cccc(C(=O)OCC(=O)c2[nH]c(C)c(C(C)=O)c2C)c1`, the Potency is reported as “inactive”. For `OCC(O)C1OCOC(C(O)CO)C1O` (stereo not drawn), the Potency was “inactive”. For `Cc1cc2ccccn2c1C(=O)c1cccc(F)c1`, the Potency was “inactive”. In the case of `CC1C(C)N(C(=O)CCl)c2ccccc2N1C(=O)CCl` (stereo not drawn), the Potency is reported as “inactive”. For `Cc1cccc(NC(=O)c2nc(S(=O)(=O)Cc3ccccc3)ncc2Cl)c1`, the Potency was “inactive”. For `CCOc1ccccc1NC(=S)C(=C([O-])c1ccc2c(c1)OCCO2)[n+]1ccc(CC)cc1`, the Potency was “inactive”. For `COc1ccc(/C=C2/SC(=O)N(CCCCCC(=O)Nc3ccccc3C(=O)O)C2=S)cc1`, the Potency was 22.4 µM (active). For `NC(=O)c1ncn([C@@H]2O[C@H](CN=C3NS(=O)(=O)c4ccccc43)[C@@H](O)[C@H]2O)n1`, the Potency was “inactive”. In the case of `COc1cccc(C2c3[nH]c4ccccc4c3CCN2Cc2cccc(C)n2)c1` (stereo not drawn), the Potency is reported as 39.8 µM (active). With `Cc1nc(Nc2ccccc2C)c2cnn(C)c2n1` the Potency was “inactive”.
